Measurements published in ChEMBL document CHEMBL4513216, “Probing the Open Global Health Chemical Diversity Library for Multistage-Active Starting Points for Next-Generation Antimalarials” (ACS Infect Dis, 2020).
Screen size: about 69,000 compounds; about 8,600 (12%) showed an effect of 50% or more. What follows is part of a selection rich in strong results, with near analogues and random picks from the rest.

system: Plasmodium berghei; assay: Screen against P. berghei liver stage (PbLuc), transformed with Luciferase, at 10uM; format: functional, HepG2; settings: tested at 10 uM

| SMILES | INHIBITION [%] |
| --- | --- |
| Cc1ccc(CN2CC(C(=O)N3CCCC3)C3(CCOCC3)C2)s1 (configuration not stated) | -11.1 |
| COc1c(Cl)cc(Cl)cc1CN1CCC(C(N)=O)C1 (configuration not stated) | -11.3 |
| O=C(COCc1ccccc1Cl)Nc1ccnn1CC1CCOC1 (configuration not stated) | 42.1 |
| CN(c1nccc(-c2cnc3sc(Cl)cn3c2=O)n1)C1CCCCC1 | 38.2 |
| Oc1cc(C2CCCCN2Cc2cccs2)nc(-c2ccccn2)n1 (configuration not stated) | 86.3 |
| CN1CCN(C(CNC(=O)CCn2cccn2)c2cccs2)CC1 (configuration not stated) | 31.2 |
| CCN(CC)S(=O)(=O)N1CCCN(CC2CCCO2)CC1 (configuration not stated) | 41.7 |
| CCOCC1CN(C(=O)c2cccnc2)Cc2cnn(C)c21 (configuration not stated) | -2.35 |
| COCc1nc(CNC2CCCc3c2cnn3C(C)(C)C)cs1 (configuration not stated) | 2.02 |
| CN(Cc1cc(Br)cn1C)C(=O)Cc1cccnc1 | -91.4 |
| CCn1cc(CN2CCCN(C(=O)c3ccc(C)nc3)CC2)cn1 | -47.6 |
| CN(C)CCN1CCO[C@@H]2CN(C(=O)Cc3ccsc3)CC[C@@H]2C1 | 51.2 |
| COc1cc(N2C[C@H]3CCC[C@@H](CN(C)C)[C@H]3C2)ncn1 | 32.2 |
| COc1ccccc1OCCNCc1c(C)nn(C)c1N(C)C | -11.98 |
| O=C(c1ccc[nH]1)N1CCn2cc(Cn3cncn3)nc2C1 | 10.8 |
| Cn1cc(CN2CCC(Cn3cc(-c4ccccc4)nn3)CC2)cn1 | 48.8 |
| COc1cc(Cc2nc3c([nH]2)CC(C)(C)CNC3=O)cc(OC)c1 | 59.4 |
| CN(C)C(=O)c1nnn(-c2ccc(Br)cc2)n1 | 28.4 |
| CCS(=O)(=O)c1ccc(CNc2c(Cl)cccc2C#N)cc1 | 74.9 |
| CCCc1noc(CCC(=O)N2CCCCC2Cn2cc(C)cn2)n1 (configuration not stated) | 28.3 |
| Cc1nn(C(C)C)c(C)c1CN1CCN(C2CCCCC2)C(=O)C1 | 5.1 |
| COc1ccc(Br)c(C(=O)NCC2CCN(S(=O)(=O)C3CC3)CC2)c1 | 38.5 |
| Cc1nc(Nc2nncs2)cc(C2CCCN2)n1 (configuration not stated) | -8.275 |
| N#CC1(NC(=O)c2ccc(F)c(Br)c2)CCSC1 (configuration not stated) | 51.8 |
| COc1ccccc1CN1C[C@@H]2CN(C(C)=O)CCO[C@@H]2C1 | 0.453 |
| CO[C@H]1C[C@@H](O)C12CCN(CCOc1ccc(Cl)cc1)CC2 | 44.6 |

| SMILES | INHIBITION [%] |
| --- | --- |
| O=C(Nc1ccccc1)c1cc2n(n1)CCCN(C(=O)N1CCCC1)C2 | 35 |
| CCc1cc(O)nc(C2CCCN2C(=O)c2cc(C)no2)n1 (configuration not stated) | 26.9 |
| Cc1nn(C)c(N(C)C)c1CNCCCNS(C)(=O)=O | -66.8 |
| Cc1cc(C)n(CC(=O)N2CCCCC2CCc2cccs2)c(=O)n1 (configuration not stated) | 31.2 |
| Cn1c(=O)c2cc(C(=O)NCCc3ccccc3)ccc2n(C)c1=O | -0.371 |
| Cc1cccc(N2CC3(CCN(S(=O)(=O)c4cccs4)C3)CC2=O)c1 (configuration not stated) | -4.82 |
| Cc1cccc(CN2CC[C@@H]3[C@@H]2CCN3Cc2cccs2)n1 | 33.1 |
| CCN(CC)CC1CN(Cc2nccs2)Cc2nccn2C1 (configuration not stated) | -42.8 |
| O=C(Nc1ccccc1-c1ccccc1)NC1CCC2(C1)OCCO2 (configuration not stated) | -6.67 |
| COc1ccc(C)cc1CN1CCC(c2cc3ncccc3cn2)CC1 | 87.9 |
| O=C1C[C@@H]2[C@H](CCN2Cc2ccco2)N1c1ccsc1 | 39.3 |
| CC(C(=O)NCc1ccc2c(c1)OCCO2)n1cncn1 (configuration not stated) | 46.6 |
| O=C(NCc1ccncc1)c1ccc(Cl)cc1F | -3.95 |
| CCN(CC)Cc1ccc(C(=O)N2CCCC2Cn2cccn2)o1 (configuration not stated) | 4.05 |
| O=C(c1ccc(Cn2cc(Br)cn2)cc1)N1CCCC1 | 53.5 |
| CC(C)C(NC(=O)Cn1nc2c(cc1=O)CCCC2)C(=O)O (configuration not stated) | -0.621 |
| CCC(=O)Nc1cccc(OCC(=O)N(C)Cc2nccn2CC)c1 | 66.1 |
| COc1ccccc1N1CC(NC(=O)Cn2cc(C)nn2)CC1=O (configuration not stated) | -71.7 |
| Cc1c(F)cccc1S(=O)(=O)N(C)CC(C)O (configuration not stated) | -37.6 |
| Cc1ccn2c(F)c(C(=O)N3CCC4(CCC(=O)N(C)C4)CC3)nc2c1 | 20.5 |
| Cc1nc(N)cc(C2CN(C(=O)c3cscn3)CCO2)n1 (configuration not stated) | 35 |
| Cc1nc(CN2CCCC(NCCCOc3ccc(F)cc3)C2)no1 (configuration not stated) | 19.4 |
| CS(=O)(=O)CCCNCc1c(Cl)cccc1N1CCCC1 | 26.4 |
| CN1CCN(c2ncc(CNCCCc3cccc(F)c3)cn2)CC1 | 46.8 |
| Cn1ncc(NCc2cccc(F)c2)c(Cl)c1=O | -5.25 |
| CCCOc1cccc(-c2nc3c([nH]2)CCNC3)c1 | 13.7 |

| SMILES | INHIBITION [%] |
| --- | --- |
| CN(C)CCO[C@@H]1CC[C@H]2[C@H]1OCCN2C(=O)CCc1ccccc1 | 5.65 |
| CC(C)c1nnc(CN2CCN(C(C)c3nc(C4CC4)no3)CC2)o1 (configuration not stated) | 33.3 |
| CCCc1nc(C(C)(C)NC(=O)C2CC(=O)N(C3CCCC3)C2)no1 (configuration not stated) | -15.5 |
| COCC1CN(CCOc2ccc(Cl)cc2)Cc2c1cnn2C (configuration not stated) | 53.9 |
| CCn1nccc1CNC(=O)NC1CCCCC1 | 26.8 |
| c1cncc(CN(CCCn2ccnc2)CC2CCOC2)c1 (configuration not stated) | 44.8 |
| O=C(NCC1CCCCC1)N1C[C@@H]2C[C@H](C(=O)N3CCCC3)[C@H](C1)O2 | 48.2 |
| CCn1nnc(NCc2cc(Cl)cc(Cl)c2OC)n1 | -11.6 |
| CCS(=O)(=O)N(C)CCCNCc1c(C)nn(C)c1N(C)C | 19.15 |
| Clc1cccc(Cl)c1CNCCOc1ccccn1 | 60 |
| CN1CCN(CCOc2ccc(NC(=O)c3ccc[nH]3)cc2)CC1 | -23.5 |
| CC(NC(=O)Nc1ccc(N2CCCC2)nc1)c1nncn1C (configuration not stated) | 9.54 |
| c1csc(N2CCCN(c3nccn4cnnc34)CC2)n1 | -27.8 |
| O=C1COC2(CCN(c3ncccn3)CC2)CN1Cc1ccccn1 | -6.21 |
| N#Cc1ccc(OCCCN2CCOC(Cn3cncn3)C2)cc1 (configuration not stated) | 36.1 |
| CC(C)c1cc(C(=O)NCCc2nc3c(s2)CCC3)n(C)n1 | 89.6 |
| Cc1cc(C)n(CC2CN(CC(=O)N3CCNC3=O)CCO2)n1 (configuration not stated) | -3.7 |
| CCn1nnc2c1C(COCCN(C)C)CN(S(C)(=O)=O)C2 (configuration not stated) | 43.8 |
| Cc1csc(N2CCN(CC(=O)NC3CCOCC3)CC2C)n1 (configuration not stated) | 45.6 |
| Cc1cccc(COC2COC3(CCN(S(C)(=O)=O)CC3)C2)n1 (configuration not stated) | 44.2 |
| Cc1cc(C[C@@H]2CCC[C@H]2NCc2cc(F)ccc2F)on1 | -1.85 |
| Cc1noc(C)c1CN1CCCC(c2noc(C3CC3)n2)C1 (configuration not stated) | -12.2 |
| O=C(O)c1ccnc(SCC(F)(F)F)c1 | 57 |
| Cn1c(CN2CCCCCC2)cc(=O)c(O)c1CN1CCCC1 | 63.1 |
| CN(C(=O)c1ccc(C#N)cc1)c1nnc(C2CCOC2)s1 (configuration not stated) | -0.585 |
| Cc1nc(CN2CCc3nc(NC(C)C)nc(C)c3C2)cs1 | 46.7 |

| SMILES | INHIBITION [%] |
| --- | --- |
| O=C(O)c1c(-c2cccnc2)ncc2c1CCN(Cc1cccnc1)C2 | 6.66 |
| O=C(c1ccc[nH]1)N1Cc2nccn2CC(COc2cccnc2)C1 (configuration not stated) | 3.58 |
| CC(CCc1cccc(F)c1)NC(=O)NCc1ncnn1C (configuration not stated) | 56.4 |
| O=C(NCCN1CCCS1(=O)=O)c1scnc1Cl | 40.2 |
| Cc1noc(C)c1CCC(=O)NCCc1cccs1 | -1.99 |
| O=C(NCCc1ccccn1)N1CCSC2(CCCCC2)C1 | 3.17 |
| CN(CC1(CO)CCCC1)c1nc2c(c(=O)[nH]1)Cc1ccccc1OC2 | 71.2 |
| O=C(NCCCN1CCOCC1)C(OC1CCCC1)c1ccccc1 (configuration not stated) | -12.1 |
| CCn1nc2c(cc1=O)CN(Cc1nc(-c3cccs3)no1)CC2 | 60.5 |
| CCc1nc2c(NCC3COc4ccccc4C3)ncnc2o1 (configuration not stated) | 91.5 |
| O=C(NCC1CC1)C1CN(Cc2cccs2)Cc2ccnn2C1 (configuration not stated) | -19.1 |
| Cn1nccc1C(=O)N1C[C@@H]2CN(S(C)(=O)=O)CCO[C@@H]2C1 | 40.5 |
| COc1ccc(Br)cc1S(=O)(=O)N(C)Cc1ccc(N(C)C)cc1 | 5.76 |
| c1ccc(-c2nc(CCNCc3cccnc3)co2)cc1 | 45.3 |
| O=C(c1csc(I)c1)N1CCc2c(ncn2C2CC2)C1 | 76 |
| Cc1nc(N(C)CCN(C)C)c2cnn(C)c2n1 | 29.2 |
| COc1ccc2[nH]cc(C(=O)CNc3nc(C)cs3)c2c1 | -29.5 |
| OCC1CCCN1c1cc(NCCNc2ccccn2)ncn1 (configuration not stated) | 7.12 |
| Cc1csc2c(C3CCCN(C(=O)CCn4ccnc4)C3)nc(C)n12 (configuration not stated) | 57.3 |
| COCCN1CC[C@H]2OCC[C@@H](C(=O)N3CCCO3)[C@H]2C1 | 1.9 |
| CCN(Cc1cccnc1)CC1(C)Cc2c(N)nc(N)nc2O1 (configuration not stated) | 4.57 |
| CC(=O)N1CCC(c2n[nH]c3nccnc23)CC1 | 8.53 |
| CC(C)CN1C(=O)c2ccc(C(=O)NCCc3c[nH]cn3)cc2C1=O | 24.5 |
| O=C(NCc1ccccc1-n1cccn1)N1CCC(N2CCCC2)C1 (configuration not stated) | 17.4 |
